# Data: the supplement of paper PMC9694430
# Tests used:
# Test in all cases: thermal shift delta Tm vs DMSO control; higher = stronger stabilization (binding)
# Conditions in all cases: 12.5 µM; protein concentration 2 µM
# [1] = test system: LOC_OS01G01410-cb001
# Procedure, shortened: (§1)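 Thermal shift values come from differential scanning fluorimetry on purified rice kinase domains made in E. coli, with melting temperatures obtained from Boltzmann fits. Samples of 19.5 μl held 2 μM kinase, 100 mM potassium phosphate pH 7.5, 150 mM NaCl, 10% glycerol, 5 × SYPRO Orange and compound in DMSO, and were heated from 25°C to 95°C at 0.05°C/s. Each shift is a triplicate mean relative to the DMSO-only protein sample.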
# [2] = test system: LOC_OS01G02750-cb003
# Procedure, shortened: as §1
# [3] = test system: LOC_OS01G10900-cb004
# Procedure, shortened: as §1
# [4] = test system: LOC_OS01G13800-cb001
# Procedure, shortened: as §1
# [5] = test system: LOC_OS01G14860-cb001
# Procedure, shortened: as §1
# [6] = test system: LOC_OS01G21960-cb002
# Procedure, shortened: as §1
# [7] = test system: LOC_OS01G39600-cb002
# Procedure, shortened: as §1
# [8] = test system: LOC_OS01G48390-cb002
# Procedure, shortened: as §1
# [9] = test system: LOC_OS01G51400-cb002
# Procedure, shortened: as §1
# [10] = test system: T1, LOC_OS01G52050-cb004
# T1 sequence (whole entry): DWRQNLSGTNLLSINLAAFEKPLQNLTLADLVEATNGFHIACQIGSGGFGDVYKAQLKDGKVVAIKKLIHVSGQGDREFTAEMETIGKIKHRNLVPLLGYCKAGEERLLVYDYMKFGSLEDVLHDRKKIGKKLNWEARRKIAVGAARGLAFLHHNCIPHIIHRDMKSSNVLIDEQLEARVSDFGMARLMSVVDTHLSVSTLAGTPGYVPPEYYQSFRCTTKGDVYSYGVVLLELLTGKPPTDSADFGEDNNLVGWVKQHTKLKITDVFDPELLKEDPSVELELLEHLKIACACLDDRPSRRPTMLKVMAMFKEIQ
# Procedure, shortened: as §1
# 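Further: purified Escherichia coli-expressed rice kinase domain construct.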
SMILES,thermal shift delta Tm [1] [°C],thermal shift delta Tm [2] [°C],thermal shift delta Tm [3] [°C],thermal shift delta Tm [4] [°C],thermal shift delta Tm [5] [°C],thermal shift delta Tm [6] [°C],thermal shift delta Tm [7] [°C],thermal shift delta Tm [8] [°C],thermal shift delta Tm [9] [°C],thermal shift delta Tm [10] [°C]
COc1ccc(CCNCc2ccc(OCc3ccc(Cl)nc3)c(OC)c2)cc1OC,0.02,0.3,0.52,0.46,0.35,0.01,0.48,0.52,-0.03,-0.18
CCc1cc(Nc2nccc(-c3c(-c4ccc(OC)c(C(=O)Nc5c(F)cccc5F)c4)nc4ccccn34)n2)c(OC)cc1N1CCC(N2CCN(S(C)(=O)=O)CC2)CC1,1.23,-0.77,0.34,0.56,0.33,1.05,1.04,0.41,0.3,0.04
FC(F)c1nc2ccccc2n1-c1nc(N2CCOCC2)nc(N2CCOCC2)n1,0.85,0.92,0.18,0.89,-0.06,0.23,0.94,0.8,0.35,0.72
N#Cc1c(NC(=O)c2cccc3ccccc23)sc2c1CCCC2 [JNK Inhibitor IX],0.03,1.54,0.06,0.52,-0.15,0.78,-0.09,-0.06,0.19,-0.13
C[C@@]1(C(=O)Nc2ccc(F)nc2)CCCN1c1nc(Nc2cc(C3CC3)n[nH]2)c2cccn2n1,1.85,3.65,0.11,0.04,3.52,0.38,4.9,1.12,0.67,0.49
C=C(C)[C@@H]1CC[C@]2(C)CC[C@]3(C)[C@H](CC[C@@H]4[C@@]5(C)CC[C@H](O)C(C)(C)[C@@H]5CC[C@]43C)[C@@H]12 [Lupeol],0.2,0.62,0.32,0.74,0.11,0.67,0.07,-0.09,-0.11,0.44
Cc1csc(-c2nnc(Nc3ccc(Oc4ncccc4-c4ccnc(N)n4)cc3)c3ccccc23)c1,1.65,0.49,0.46,0.28,0.97,1.99,1.72,1.04,0.22,1.54
"COc1cc(F)c(F)c(Nc2ccc(I)cc2F)c1NS(=O)(=O)C1(C[C@H](O)CO)CC1 [Refametinib (RDEA119, Bay 86-9766)]",1.35,-1.27,0.47,0.32,0.61,0.52,-0.03,0.23,0.02,1.46
COc1ccccc1-c1cc(Nc2cccc(CS(N)(=O)=O)c2)ncn1,0.57,1.83,-0.11,0.56,1.07,1.02,-0.27,0.79,0.36,0.9
CC(C)[C@H](CO)Nc1nc(Nc2cccc(Cl)c2)c2ncn(C(C)C)c2n1 [Purvalanol A],1.58,3.04,0.07,-0.49,1.34,2.18,-0.08,2.56,0.45,5
CN1CCN(c2cccc(Nc3nc4c(-c5ccc(S(C)(=O)=O)cc5)cccn4n3)c2)CC1,2.06,0.63,1.02,-0.37,0.51,1.39,2.12,1.12,0.39,2.68
C=CC(=O)Nc1ccc2ncnc(Nc3cccc(Br)c3)c2c1,0.7,-0.16,-0.13,-0.18,0.1,0.15,-12.2,0.59,0.29,0
O=c1c(O)c(-c2ccc(O)c(O)c2)oc2cc(O)cc(O)c12 [Quercetin],3.05,7.25,1.68,1.97,3.55,3.4,6.51,2.95,1.5,6.25
Clc1ccc(Nc2nnc(Cc3ccncc3)c3ccccc23)cc1 [Vatalanib (PTK787) 2HCl],0.99,0.12,-0.92,0.36,0.31,0.21,0.01,0.44,-0.2,0.04
C=CC(=O)N1CCN(CCCn2c(=O)c(-c3c(Cl)c(OC)cc(OC)c3Cl)cc3cnc(NC)nc32)CC1,0.19,0.26,0.4,-0.37,0.42,0.28,0.11,0.23,0.12,0.46
COc1ccc(-c2ccc3c(N4CCOCC4)nc(N4C[C@@H](C)O[C@@H](C)C4)nc3n2)cc1CO,0.64,0.68,0.83,-0.38,0.08,-0.07,-0.02,-0.04,-0.03,0.27
C=CCc1ccc(O)c(-c2ccc(O)c(CC=C)c2)c1 [Honokiol],0.83,1.12,0.85,0.22,0.9,1.38,1.21,0.93,0.36,1.76
CCN(CC)CCNC(=O)c1c(C)[nH]c(/C=C2\C(=O)Nc3ccc(F)cc32)c1C [Sunitinib Malate],4.49,1.04,0.54,-0.1,1.29,2.13,2.58,2.08,0,7.04
Cc1ccc(Nc2nccc(N(C)c3ccc4c(C)n(C)nc4c3)n2)cc1S(N)(=O)=O [Pazopanib],2.16,0.45,1.67,-0.48,0.04,0.56,1.25,4.34,0.23,0.91
